Data on four molecules can be found in PubChem BioAssay (EPA / NIEHS).

Assay [1] can be described thus: ACEA_ER_80hr: ACEA Biosciences xCELLigence Real-Time Cell Analysis on Estrogen Receptor Agonism for Proliferation (AID 2282667; active = hit-call score of the fitted dose curve at least 0.9, where 1 is the maximum). The note with it: T47D proliferation, impedance (xCELLigence), 80 h. Summed up: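 T47D human breast cells were seeded on electrode plates, monitored overnight, then exposed continuously to compounds in eight-point 1:4 dilutions from 100 uM (max 0.5% DMSO). Impedance-based growth was read at 80 h, fitted upward relative to DMSO.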

The nature of assay [2]: ATG_CRE_CIS: Attagene CIS-FACTORIAL HepG2 Assay for human cAMP Responsive Element (CRE) binding protein 3 (AID 2282926). The note with it: HepG2 CRE cis-reporter, Attagene multiplexed mRNA; actives raise or lower the signal. Summed up: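 Capillary electrophoresis of 6-FAM-labelled, HpaI-digested PCR products quantified reporter transcripts. These came from HepG2 transiently transfected with cis-element reporters and exposed to test chemicals for 24 hours, with DMSO defining baseline activity.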

Assay [3] concerns the target CCAAT/enhancer-binding protein beta (Homo sapiens) (UniProt P17676). Description: ATG_C_EBP_CIS: Attagene CIS-FACTORIAL HepG2 Assay for human CCAAT/Enhancer Binding Protein (C/EBP) beta (AID 2282927). The note with it: HepG2 Attagene cis-factorial transcription factor reporter; actives raise or lower the signal. In a few lines:
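HepG2 transiently transfected with multiplexed reporter units under cis-regulatory promoters reporting endogenous C/EBPb activity. After 24 h exposure, reporter mRNA assayed by RT-PCR, fluorescent labelling, HpaI digestion and capillary electrophoresis; bidirectional fitting versus DMSO.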

Assay [4] in a line: ATG_CMV_CIS: Attagene CIS-FACTORIAL HepG2 Assay for human CMV (Internal Marker) (AID 2282928).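 Also: endpoint acts as a background internal control marker rather than a target.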 The following applies: HepG2 CMV promoter reporter, transcription factor profiling; actives raise or lower the signal. Summed up:
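Reporter transcripts from transfected HepG2 cells are isolated after 24 h of chemical dosing, reverse-transcribed and amplified. Fragments labeled with 6-FAM are cut with HpaI and quantified by capillary electrophoresis; DMSO defines baseline.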

Assay [5] is described as follows: ATG_DR4_LXR_CIS: Attagene CIS-FACTORIAL HepG2 Assay for human Liver X Receptor (LXR), DR4 submotif (AID 2282929). The following applies: HepG2 Attagene DR4 cis-reporter, mRNA transcription; actives raise or lower the signal. In a few lines:
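HepG2 cells were transiently transfected with multiple cis-regulated reporter units and dosed for 24 hours. The DR4 reporter mRNA was quantified by RT-PCR, 6-FAM labelling and capillary electrophoresis. Bidirectional fits used DMSO as baseline.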

Assay [6] concerns the target Aryl hydrocarbon receptor (Homo sapiens) (UniProt P35869). Description: ATG_Ahr_CIS: Attagene CIS-FACTORIAL HepG2 Assay for human Aryl Hydrocarbon Receptor (Ahr) (AID 2282930). The following applies: HepG2 AhR cis-factorial reporter transcription; actives raise or lower the signal. Summed up: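 HepG2 cells transiently transfected with cis-element-driven multiplexed reporter units; endogenous AhR activity read as reporter mRNA 24 h after dosing, via RT-PCR, 6-FAM labelling, HpaI digestion and capillary electrophoresis. Bidirectional fit relative to DMSO.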

A short description of assay [7]: ATG_AP_1_CIS: Attagene CIS-FACTORIAL HepG2 Assay for human Activator Protein 1 (AP-1) (AID 2282931). The note with it: HepG2 Attagene cis-factorial AP-1 reporter mRNA; actives raise or lower the signal. Summed up: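 HepG2 cells transiently transfected with cis-element-driven reporter transcription units, dosed for 24 hours. Reporter mRNA measured by RT-PCR, 6-FAM labelling, HpaI digestion and capillary electrophoresis. Bidirectional fitting against DMSO baseline.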

The nature of assay [8]: ATG_BRE_CIS: Attagene CIS-FACTORIAL HepG2 Assay for human Bone Morphogenetic Protein (BMP) Response Element (BRE) (AID 2282933). The note with it: HepG2 BMP response element reporter, Attagene transcription factor profiling; actives raise or lower the signal. Summed up: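 Multiplexed cis-reporter assay, HepG2, 24 h exposure. mRNA from reporter units quantified via RT-PCR/CE; DMSO baseline; bidirectional curve fit.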

The target in assay [9] is Retinoic acid receptor alpha (Homo sapiens) (UniProt P10276). The assay is described as follows: ATG_DR5_RAR_CIS: Attagene CIS-FACTORIAL HepG2 Assay for human Retinoic Acid Receptor Alpha (RARE), DR5 submotif (AID 2282934).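 As to AC50: reporter responds to endogenous RAR alpha beta and gamma in HepG2 not RARA alone.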 The following applies: HepG2 Attagene cis-factorial RARE DR5 reporter, mRNA; actives raise or lower the signal. In a few lines: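 HepG2 cells transiently transfected with multiplexed reporter units; DR5 cis-element drives reporter through endogenous transcription factors. After 24 h dosing, reporter mRNA quantified by RT-PCR, fluorescent labeling, HpaI digestion and capillary electrophoresis; bidirectional fitting versus DMSO.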

Assay [10] addresses Transcription factor E2F1 (Homo sapiens) (UniProt Q01094). The assay is described as follows: ATG_E2F_CIS: Attagene CIS-FACTORIAL HepG2 Assay for human E2F Transcription Factor 1 (AID 2282935). The following applies: HepG2 Attagene cis-reporter, E2F reporter RNA transcripts; actives raise or lower the signal. In a few lines: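 Transient MRTU transfection of HepG2; 24 h compound exposure; RNA → oligo(dT) RT → PCR → FAM label → HpaI cut → CE fluorescence. Gain/loss of signal fit against DMSO.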

Assay [11] can be described thus: ATG_E_Box_CIS: Attagene CIS-FACTORIAL HepG2 Assay for human Enhancer Box (E-box) (AID 2282936). The note with it: HepG2 E-box cis-reporter transcription, actives raise or lower the signal. Summed up: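 Transiently transfected HepG2, endogenous TF-driven reporters, 24 h dosing. Readout: RT-PCR plus capillary electrophoresis of fluorescent reporter fragments. Gain or loss of signal fitted bidirectionally against DMSO baseline.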

Assay [12] is described as follows: ATG_M_61_CIS: Attagene CIS-FACTORIAL HepG2 Assay for M61 Transcription Factor (Internal Marker) (AID 2282937). The note with it: HepG2 Attagene CIS-FACTORIAL M61 internal marker reporter; actives raise or lower the signal. In a few lines:
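HepG2 cells transiently transfected with multiplexed cis-promoter reporter units reporting endogenous transcription factor activity, measured 24 h after dosing. Reporter mRNA quantified by RT-PCR and capillary electrophoresis; bidirectional fit against DMSO baseline.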

A short description of assay [13]: ATG_EGR_CIS: Attagene CIS-FACTORIAL HepG2 Assay for human Early Growth Response 1 (EGR1) (AID 2282938). The following applies: HepG2 Attagene CIS-FACTORIAL EGR reporter mRNA; actives raise or lower the signal. In a few lines:
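HepG2 cells transiently transfected with cis-element-driven multiplexed reporter units, dosed for 24 h. EGR1-element reporter mRNA quantified by RT-PCR, 6-FAM labelling, HpaI digestion and capillary electrophoresis; bidirectional fit versus DMSO.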

Assay [14] in a line: ATG_M_19_CIS: Attagene CIS-FACTORIAL HepG2 Assay for M19 Transcription Factor (Internal Marker) (AID 2282939). The note with it: HepG2 Attagene CIS-FACTORIAL M19 internal marker reporter; actives raise or lower the signal. In a few lines: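 Signals come from fluorescence of labelled reporter-specific PCR fragments resolved by capillary electrophoresis, following 24 h treatment of HepG2 cells transfected with cis-promoter reporter units; activity was fitted in both directions relative to DMSO.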

Assay [15] in a line: ATG_ERE_CIS: Attagene CIS-FACTORIAL HepG2 Assay for Estrogen Response Element (ERE) (AID 2282940). The following applies: HepG2 ERE cis-reporter, Attagene RNA transcript; actives raise or lower the signal. In a few lines:
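Fluorescence of capillary-separated, FAM-labelled reporter cDNA fragments indicates reporter mRNA levels in HepG2 cells exposed to chemicals for 24 h. Transient transfection with cis-regulated units; data fitted in both directions against DMSO.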

For assay [16], the target named is Hepatocyte nuclear factor 3-beta (Homo sapiens) (UniProt Q9Y261). Description: ATG_FoxA2_CIS: Attagene CIS-FACTORIAL HepG2 Assay for human Forkhead box A2 (FOXA2) (AID 2282942). The following applies: HepG2 cis-reporter transcription factor activity, 24 h; actives raise or lower the signal. Summed up:
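HepG2 transiently transfected with a multiplexed cis-promoter reporter library read endogenous FOXA2 activity. After 24 h compound exposure, reporter mRNA was quantified by RT-PCR, HpaI digestion and capillary electrophoresis. Bidirectional fit against DMSO.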

The nature of assay [17]: ATG_FoxO_CIS: Attagene CIS-FACTORIAL HepG2 Assay for human Forkhead box O (FoxO) (AID 2282943). The note with it: HepG2 Attagene cis-reporter, FoxO element, mRNA; actives raise or lower the signal. Summed up: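 HepG2 cells transiently transfected with cis-element-driven reporter units report endogenous FoxO activity. After 24 h chemical exposure, reporter mRNA quantified by RT-PCR, fluorescent labeling, HpaI digestion and capillary electrophoresis; bidirectional fit versus DMSO.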

A short description of assay [18]: ATG_GATA_CIS: Attagene CIS-FACTORIAL HepG2 Assay for human GATA Binding Protein (AID 2282944). The note with it: HepG2 GATA cis-element reporter, Attagene multiplex mRNA; actives raise or lower the signal. In a few lines: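 After transfecting HepG2 cells with multiple cis-regulated reporter units, chemicals are dosed for 24 h; isolated RNA undergoes RT-PCR and fluorescent labeling before capillary electrophoresis, with activity expressed against DMSO.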

A short description of assay [19]: ATG_AP_2_CIS: Attagene CIS-FACTORIAL HepG2 Assay for human Activator Protein 2 (AP-2) (AID 2282932). The note with it: HepG2 AP-2 cis-reporter, Attagene transcription factor profiling; actives raise or lower the signal. Summed up: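 Read-out: fluorescent reporter mRNA via RT-PCR and capillary electrophoresis, 24 h post-dose in transiently transfected HepG2. Endogenous factors drive cis-promoter reporters; gain or loss of signal fitted bidirectionally against DMSO.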

Assay [20] is described as follows: ATG_Ets_CIS: Attagene CIS-FACTORIAL HepG2 Assay for human Erythroblast Transformation Specific (ETS) (AID 2282941). The note with it: HepG2 ETS cis-reporter transcription, actives raise or lower the signal. Summed up: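 Bidirectional fit versus DMSO of reporter mRNA signal, detected by RT-PCR and capillary electrophoresis in HepG2 cells transiently transfected with cis-element reporters and dosed 24 h.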

Inconclusive results are not listed. Active and inactive are the calls of the source. The calls were made as follows, unless noted: active = hit-call score of the fitted dose curve at least 0.9, where 1 is the maximum; inactive = score below 0.9.

What is called AC50 is the concentration at which the activity in the assay is half-maximal.

Sequence of Retinoic acid receptor alpha (Homo sapiens) (P10276 whole entry, looked up): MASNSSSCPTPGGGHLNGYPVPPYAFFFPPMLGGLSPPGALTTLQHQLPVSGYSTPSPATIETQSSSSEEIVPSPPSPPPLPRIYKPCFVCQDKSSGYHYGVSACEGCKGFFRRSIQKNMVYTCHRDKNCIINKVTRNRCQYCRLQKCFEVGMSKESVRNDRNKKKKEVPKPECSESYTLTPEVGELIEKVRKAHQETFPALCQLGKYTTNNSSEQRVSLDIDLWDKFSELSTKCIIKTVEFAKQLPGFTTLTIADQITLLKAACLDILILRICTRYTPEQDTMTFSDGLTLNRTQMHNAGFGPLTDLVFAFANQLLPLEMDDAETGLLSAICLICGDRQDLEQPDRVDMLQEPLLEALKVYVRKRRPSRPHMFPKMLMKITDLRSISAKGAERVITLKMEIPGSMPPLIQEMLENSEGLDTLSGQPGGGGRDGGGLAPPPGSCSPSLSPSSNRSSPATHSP
Sequence of Transcription factor E2F1 (Homo sapiens) (Q01094 whole entry, looked up): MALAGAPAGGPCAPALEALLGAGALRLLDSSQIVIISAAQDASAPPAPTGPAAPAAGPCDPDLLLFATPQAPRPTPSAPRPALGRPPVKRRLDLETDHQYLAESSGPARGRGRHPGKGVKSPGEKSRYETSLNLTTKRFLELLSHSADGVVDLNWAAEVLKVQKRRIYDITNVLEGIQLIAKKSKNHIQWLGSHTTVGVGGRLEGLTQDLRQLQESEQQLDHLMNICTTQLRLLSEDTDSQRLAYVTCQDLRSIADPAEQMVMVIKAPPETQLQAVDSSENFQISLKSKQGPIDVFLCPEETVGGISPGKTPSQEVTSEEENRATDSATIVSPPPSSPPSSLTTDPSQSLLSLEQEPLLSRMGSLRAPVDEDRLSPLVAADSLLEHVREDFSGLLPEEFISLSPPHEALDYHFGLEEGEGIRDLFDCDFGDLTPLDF
Sequence of Hepatocyte nuclear factor 3-beta (Homo sapiens) (Q9Y261 whole entry, looked up): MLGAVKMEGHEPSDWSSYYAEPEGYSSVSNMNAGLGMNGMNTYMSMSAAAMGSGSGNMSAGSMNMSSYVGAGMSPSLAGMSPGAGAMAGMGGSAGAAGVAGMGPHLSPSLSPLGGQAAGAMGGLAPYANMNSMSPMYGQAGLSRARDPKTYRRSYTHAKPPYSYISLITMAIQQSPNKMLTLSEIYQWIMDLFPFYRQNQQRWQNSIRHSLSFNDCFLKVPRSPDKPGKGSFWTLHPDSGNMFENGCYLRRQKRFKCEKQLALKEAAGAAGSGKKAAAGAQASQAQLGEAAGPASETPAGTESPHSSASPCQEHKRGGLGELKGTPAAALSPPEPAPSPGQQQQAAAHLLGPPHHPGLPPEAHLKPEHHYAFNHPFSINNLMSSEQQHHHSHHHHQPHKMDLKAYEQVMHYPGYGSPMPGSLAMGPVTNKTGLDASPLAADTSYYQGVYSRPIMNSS
Sequence of Aryl hydrocarbon receptor (Homo sapiens) (P35869 whole entry, looked up): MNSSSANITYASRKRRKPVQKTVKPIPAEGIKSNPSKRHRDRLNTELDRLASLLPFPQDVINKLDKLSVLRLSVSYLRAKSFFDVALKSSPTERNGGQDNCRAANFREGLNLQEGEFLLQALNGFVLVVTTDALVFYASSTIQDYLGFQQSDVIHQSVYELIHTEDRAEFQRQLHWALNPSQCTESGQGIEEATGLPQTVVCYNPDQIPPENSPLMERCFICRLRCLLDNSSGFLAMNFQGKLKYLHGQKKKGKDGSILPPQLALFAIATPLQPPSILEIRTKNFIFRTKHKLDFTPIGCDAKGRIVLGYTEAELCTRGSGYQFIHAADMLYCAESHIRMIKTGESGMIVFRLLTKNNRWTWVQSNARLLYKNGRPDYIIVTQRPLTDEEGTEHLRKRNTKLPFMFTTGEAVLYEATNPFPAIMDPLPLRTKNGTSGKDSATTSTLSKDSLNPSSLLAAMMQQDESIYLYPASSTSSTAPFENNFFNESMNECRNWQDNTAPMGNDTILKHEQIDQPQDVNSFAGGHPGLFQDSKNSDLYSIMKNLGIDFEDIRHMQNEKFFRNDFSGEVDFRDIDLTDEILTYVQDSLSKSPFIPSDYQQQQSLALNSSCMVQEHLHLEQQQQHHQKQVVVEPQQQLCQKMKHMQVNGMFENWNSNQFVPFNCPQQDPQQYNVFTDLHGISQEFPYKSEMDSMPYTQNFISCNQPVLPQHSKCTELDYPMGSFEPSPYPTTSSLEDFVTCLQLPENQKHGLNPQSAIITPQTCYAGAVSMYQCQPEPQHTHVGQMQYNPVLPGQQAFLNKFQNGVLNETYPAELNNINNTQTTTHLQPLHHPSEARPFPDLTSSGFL
Sequence of CCAAT/enhancer-binding protein beta (Homo sapiens) (P17676 whole entry, looked up): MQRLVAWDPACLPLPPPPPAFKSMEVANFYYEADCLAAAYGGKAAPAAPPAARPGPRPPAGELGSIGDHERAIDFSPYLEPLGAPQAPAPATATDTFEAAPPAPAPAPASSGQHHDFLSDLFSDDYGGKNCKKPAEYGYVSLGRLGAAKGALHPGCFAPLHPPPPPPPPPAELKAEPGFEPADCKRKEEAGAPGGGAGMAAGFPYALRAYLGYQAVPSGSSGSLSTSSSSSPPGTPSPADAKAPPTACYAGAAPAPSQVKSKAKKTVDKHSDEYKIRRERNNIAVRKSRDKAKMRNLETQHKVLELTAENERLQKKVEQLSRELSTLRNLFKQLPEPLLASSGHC

Take `O=S(=O)(O)CCC(F)(F)C(F)(F)C(F)(F)C(F)(F)F`: the call in assay [1], in [2], in [3], in assay [4], in assay [5] and in assay [6] was inactive. The outcome in assay [7], in [8], in assay [9], in assay [10], in assay [11] and in assay [12] was inactive. In addition, the molecule was called inactive in assay [13], in assay [14], in assay [15], in assay [16], in assay [17] and in assay [18].

`CCOC(=O)CCC(C)=O`: the molecule was classed as inactive in assay [1], in assay [2], in assay [3], in assay [4], in assay [5] and in assay [6]. Further, the call in assay [7], in assay [8], in [9], in [10], in assay [11] and in assay [12] was inactive. The outcome in [13], in assay [14], in assay [15], in assay [16], in assay [17] and in assay [18] was inactive.

`CC1=CCC2C(=O)OC(=O)C2C1` (centres undefined): the molecule was called inactive in assay [1], in assay [2], in assay [3], in [4], in [5] and in [7]. Besides, the result in assay [19], in assay [8], in assay [9], in assay [10], in assay [11] and in assay [12] was inactive. Further, the result in [13], in [14], in [15], in assay [16], in [17] and in assay [18] was inactive. For the same molecule, the AC50 in assay [6] was 65 µM (active).

As for `OCCCC(F)(F)C(F)(F)C(F)(F)C(F)(F)C(F)(F)C(F)(F)C(F)(F)C(F)(F)F`, the half-maximal activity concentration (AC50) was 21 µM (active) in [1], 64.3 µM (active) in assay [8] and 22 µM (active) in assay [9]. Also, the molecule was called inactive in assay [2], in assay [3], in assay [4], in assay [5], in assay [6] and in assay [7]. Also, the call in assay [19], in assay [10], in assay [11], in assay [12], in assay [13] and in assay [15] was inactive. Moreover, the molecule was called inactive in assay [20], in assay [16], in assay [17] and in assay [18].
